Laboratory results published in the supplement of paper PMC11732987, “Enantioselective OTUD7B fragment discovery through chemoproteomics screening and high-throughput optimisation” (Communications Chemistry, 2025).

Legend:
Test in all cases: log2 ratio of Biotin-Ahx-Ub-VS probe labelling (fragment/DMSO); higher = less target engagement (more negative = stronger competition), active = hit call of the paper (q ≤ 0.05, log2 ratio ≤ -1)
Details in all cases: compound concentration: 200 uM; treatment time: 3 h
[1] = biological target: USP16 (UniProt Q9Y5T5)
Sequence of USP16 (Q9Y5T5 whole entry, looked up, the tested form may be a part): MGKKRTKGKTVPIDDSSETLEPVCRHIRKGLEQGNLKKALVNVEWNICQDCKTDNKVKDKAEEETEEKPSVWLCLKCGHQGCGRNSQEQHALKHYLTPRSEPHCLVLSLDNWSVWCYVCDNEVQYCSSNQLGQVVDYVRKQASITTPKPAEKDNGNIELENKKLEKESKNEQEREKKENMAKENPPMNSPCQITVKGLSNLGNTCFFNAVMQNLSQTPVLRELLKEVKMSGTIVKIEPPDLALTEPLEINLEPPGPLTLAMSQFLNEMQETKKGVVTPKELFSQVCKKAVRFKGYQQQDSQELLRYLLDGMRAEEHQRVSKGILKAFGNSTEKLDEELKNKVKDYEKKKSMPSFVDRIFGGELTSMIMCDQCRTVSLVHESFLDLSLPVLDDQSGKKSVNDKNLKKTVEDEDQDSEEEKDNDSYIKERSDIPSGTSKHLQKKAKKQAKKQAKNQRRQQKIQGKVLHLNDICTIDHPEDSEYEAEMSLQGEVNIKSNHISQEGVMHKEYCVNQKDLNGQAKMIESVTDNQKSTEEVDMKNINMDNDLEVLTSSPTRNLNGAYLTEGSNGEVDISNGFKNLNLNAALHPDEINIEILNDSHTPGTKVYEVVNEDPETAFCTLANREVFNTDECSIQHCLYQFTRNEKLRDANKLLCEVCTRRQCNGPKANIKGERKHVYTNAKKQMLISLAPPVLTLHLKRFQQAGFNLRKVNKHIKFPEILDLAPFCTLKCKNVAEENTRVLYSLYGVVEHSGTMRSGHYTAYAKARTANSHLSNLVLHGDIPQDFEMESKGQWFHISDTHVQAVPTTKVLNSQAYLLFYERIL
Procedure, shortened: (§1)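 Global-median-normalised Spectronaut label-free quantities were compared by unpaired t-test, and values are average log2 ratios of fragment over vehicle. Only proteins with ≥2 unique peptides were used. HEK293T lysate (495 µg per sample) was treated in triplicate with fragment at 200 µM or vehicle for 3 h and then with Biotin-Ahx-Ub-VS at 0.5 µM final for 1 h. Labelled DUBs were then NeutrAvidin-enriched, digested with LysC and trypsin, and run by diaPASEF LC-MS/MS.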

[2] = biological target: T1, USP19 (UniProt O94966)
T1 sequence (whole entry): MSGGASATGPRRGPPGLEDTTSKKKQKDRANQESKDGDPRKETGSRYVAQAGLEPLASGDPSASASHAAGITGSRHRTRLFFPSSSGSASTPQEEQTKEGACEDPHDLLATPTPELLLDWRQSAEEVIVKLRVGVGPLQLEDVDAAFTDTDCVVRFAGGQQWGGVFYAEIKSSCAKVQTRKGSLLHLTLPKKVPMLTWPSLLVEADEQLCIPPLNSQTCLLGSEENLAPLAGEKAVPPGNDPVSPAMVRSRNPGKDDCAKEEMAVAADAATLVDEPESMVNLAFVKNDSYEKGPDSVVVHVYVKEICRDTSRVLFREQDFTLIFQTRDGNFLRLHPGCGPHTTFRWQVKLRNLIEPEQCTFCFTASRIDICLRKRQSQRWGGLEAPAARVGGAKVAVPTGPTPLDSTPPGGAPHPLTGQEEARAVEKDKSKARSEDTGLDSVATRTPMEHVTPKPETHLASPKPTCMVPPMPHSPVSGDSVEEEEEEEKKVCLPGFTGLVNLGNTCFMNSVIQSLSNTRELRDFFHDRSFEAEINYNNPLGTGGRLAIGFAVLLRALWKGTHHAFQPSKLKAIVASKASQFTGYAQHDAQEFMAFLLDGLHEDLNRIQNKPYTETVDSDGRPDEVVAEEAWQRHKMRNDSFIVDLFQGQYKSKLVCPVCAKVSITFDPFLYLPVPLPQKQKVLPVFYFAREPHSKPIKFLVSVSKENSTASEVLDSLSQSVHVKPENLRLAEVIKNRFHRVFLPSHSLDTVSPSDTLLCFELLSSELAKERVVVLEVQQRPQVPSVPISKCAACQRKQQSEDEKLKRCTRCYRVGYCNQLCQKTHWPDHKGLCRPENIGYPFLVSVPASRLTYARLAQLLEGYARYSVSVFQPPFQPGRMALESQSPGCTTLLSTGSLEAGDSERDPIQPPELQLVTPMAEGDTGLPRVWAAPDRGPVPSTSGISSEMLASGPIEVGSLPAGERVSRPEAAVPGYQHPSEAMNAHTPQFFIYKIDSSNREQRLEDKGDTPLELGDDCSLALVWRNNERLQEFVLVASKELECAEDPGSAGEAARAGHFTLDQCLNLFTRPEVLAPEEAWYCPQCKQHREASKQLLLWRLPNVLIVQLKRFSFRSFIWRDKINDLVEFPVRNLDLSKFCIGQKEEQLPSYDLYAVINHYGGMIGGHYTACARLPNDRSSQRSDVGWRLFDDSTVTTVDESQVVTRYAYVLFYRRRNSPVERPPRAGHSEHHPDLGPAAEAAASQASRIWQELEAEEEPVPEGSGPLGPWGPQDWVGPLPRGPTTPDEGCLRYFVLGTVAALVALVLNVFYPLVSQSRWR
Procedure, shortened: as §1

[3] = biological target: USP24 (UniProt Q9UPU5)
Sequence of USP24 (Q9UPU5 whole entry): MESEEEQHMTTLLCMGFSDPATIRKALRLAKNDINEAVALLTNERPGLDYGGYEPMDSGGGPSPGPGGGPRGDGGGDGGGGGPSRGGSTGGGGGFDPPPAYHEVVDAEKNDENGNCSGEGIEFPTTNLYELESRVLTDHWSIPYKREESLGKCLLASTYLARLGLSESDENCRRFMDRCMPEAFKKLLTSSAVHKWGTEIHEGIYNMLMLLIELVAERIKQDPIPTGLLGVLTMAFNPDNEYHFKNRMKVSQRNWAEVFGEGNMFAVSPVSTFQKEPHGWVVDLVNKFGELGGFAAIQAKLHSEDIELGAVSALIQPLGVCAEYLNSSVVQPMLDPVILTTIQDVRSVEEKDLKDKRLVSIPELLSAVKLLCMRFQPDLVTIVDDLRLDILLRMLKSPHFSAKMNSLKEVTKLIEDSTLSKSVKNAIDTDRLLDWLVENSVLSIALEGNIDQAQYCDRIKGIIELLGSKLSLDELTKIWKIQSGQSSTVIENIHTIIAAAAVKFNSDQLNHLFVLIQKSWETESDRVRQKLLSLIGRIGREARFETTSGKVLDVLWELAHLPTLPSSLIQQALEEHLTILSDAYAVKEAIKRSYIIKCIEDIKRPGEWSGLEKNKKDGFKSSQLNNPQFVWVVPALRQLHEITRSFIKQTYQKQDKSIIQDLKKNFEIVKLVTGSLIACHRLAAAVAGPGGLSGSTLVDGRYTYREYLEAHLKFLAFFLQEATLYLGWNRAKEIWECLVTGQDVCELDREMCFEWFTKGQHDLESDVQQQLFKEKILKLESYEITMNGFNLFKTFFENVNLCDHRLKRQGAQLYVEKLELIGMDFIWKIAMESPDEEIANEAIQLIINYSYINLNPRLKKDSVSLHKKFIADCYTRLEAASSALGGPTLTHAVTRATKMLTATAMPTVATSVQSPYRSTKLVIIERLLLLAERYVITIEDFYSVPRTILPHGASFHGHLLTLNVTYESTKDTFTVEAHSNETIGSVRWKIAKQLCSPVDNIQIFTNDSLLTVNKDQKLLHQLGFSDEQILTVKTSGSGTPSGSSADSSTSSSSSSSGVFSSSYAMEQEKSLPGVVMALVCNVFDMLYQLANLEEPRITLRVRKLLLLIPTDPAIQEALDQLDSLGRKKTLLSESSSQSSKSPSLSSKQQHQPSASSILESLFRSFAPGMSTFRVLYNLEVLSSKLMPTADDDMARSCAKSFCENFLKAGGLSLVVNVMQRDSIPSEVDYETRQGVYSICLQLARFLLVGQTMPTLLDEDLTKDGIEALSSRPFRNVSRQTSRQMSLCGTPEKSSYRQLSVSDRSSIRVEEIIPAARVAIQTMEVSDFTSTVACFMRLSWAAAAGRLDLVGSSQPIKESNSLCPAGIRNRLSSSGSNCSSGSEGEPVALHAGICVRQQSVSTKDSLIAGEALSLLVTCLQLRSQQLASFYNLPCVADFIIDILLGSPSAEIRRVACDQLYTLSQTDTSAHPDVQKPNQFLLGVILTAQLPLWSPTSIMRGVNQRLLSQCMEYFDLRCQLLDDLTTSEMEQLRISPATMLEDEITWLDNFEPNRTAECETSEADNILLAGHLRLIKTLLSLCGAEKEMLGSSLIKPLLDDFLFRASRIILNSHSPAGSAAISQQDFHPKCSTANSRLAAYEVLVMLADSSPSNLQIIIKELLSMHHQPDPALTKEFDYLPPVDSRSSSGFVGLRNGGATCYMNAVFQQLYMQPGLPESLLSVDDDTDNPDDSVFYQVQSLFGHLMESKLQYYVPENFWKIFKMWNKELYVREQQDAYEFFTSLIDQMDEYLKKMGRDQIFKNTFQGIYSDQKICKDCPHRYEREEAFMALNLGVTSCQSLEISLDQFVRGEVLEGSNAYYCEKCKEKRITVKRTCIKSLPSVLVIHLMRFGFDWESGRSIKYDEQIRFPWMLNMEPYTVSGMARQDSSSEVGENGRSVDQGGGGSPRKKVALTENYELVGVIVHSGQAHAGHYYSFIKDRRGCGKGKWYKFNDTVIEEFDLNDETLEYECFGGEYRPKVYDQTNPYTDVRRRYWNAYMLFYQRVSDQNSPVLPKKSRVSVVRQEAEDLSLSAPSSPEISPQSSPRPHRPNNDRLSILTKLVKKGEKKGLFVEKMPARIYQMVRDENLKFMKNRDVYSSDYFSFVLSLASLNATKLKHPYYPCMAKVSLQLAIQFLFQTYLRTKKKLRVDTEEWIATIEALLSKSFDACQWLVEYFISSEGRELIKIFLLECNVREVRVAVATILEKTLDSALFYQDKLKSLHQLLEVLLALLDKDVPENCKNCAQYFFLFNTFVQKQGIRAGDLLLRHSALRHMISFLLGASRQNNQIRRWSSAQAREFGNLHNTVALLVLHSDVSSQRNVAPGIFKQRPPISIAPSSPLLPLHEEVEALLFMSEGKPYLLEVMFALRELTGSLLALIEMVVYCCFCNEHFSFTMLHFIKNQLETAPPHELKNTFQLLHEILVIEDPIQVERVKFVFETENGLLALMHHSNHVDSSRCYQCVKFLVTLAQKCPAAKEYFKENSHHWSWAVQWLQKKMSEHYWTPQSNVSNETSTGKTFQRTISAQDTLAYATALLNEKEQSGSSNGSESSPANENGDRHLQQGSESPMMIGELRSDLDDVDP
Procedure, shortened: as §1

[4] = biological target: T2, USP25 (UniProt Q9UHP3)
T2 sequence (whole entry): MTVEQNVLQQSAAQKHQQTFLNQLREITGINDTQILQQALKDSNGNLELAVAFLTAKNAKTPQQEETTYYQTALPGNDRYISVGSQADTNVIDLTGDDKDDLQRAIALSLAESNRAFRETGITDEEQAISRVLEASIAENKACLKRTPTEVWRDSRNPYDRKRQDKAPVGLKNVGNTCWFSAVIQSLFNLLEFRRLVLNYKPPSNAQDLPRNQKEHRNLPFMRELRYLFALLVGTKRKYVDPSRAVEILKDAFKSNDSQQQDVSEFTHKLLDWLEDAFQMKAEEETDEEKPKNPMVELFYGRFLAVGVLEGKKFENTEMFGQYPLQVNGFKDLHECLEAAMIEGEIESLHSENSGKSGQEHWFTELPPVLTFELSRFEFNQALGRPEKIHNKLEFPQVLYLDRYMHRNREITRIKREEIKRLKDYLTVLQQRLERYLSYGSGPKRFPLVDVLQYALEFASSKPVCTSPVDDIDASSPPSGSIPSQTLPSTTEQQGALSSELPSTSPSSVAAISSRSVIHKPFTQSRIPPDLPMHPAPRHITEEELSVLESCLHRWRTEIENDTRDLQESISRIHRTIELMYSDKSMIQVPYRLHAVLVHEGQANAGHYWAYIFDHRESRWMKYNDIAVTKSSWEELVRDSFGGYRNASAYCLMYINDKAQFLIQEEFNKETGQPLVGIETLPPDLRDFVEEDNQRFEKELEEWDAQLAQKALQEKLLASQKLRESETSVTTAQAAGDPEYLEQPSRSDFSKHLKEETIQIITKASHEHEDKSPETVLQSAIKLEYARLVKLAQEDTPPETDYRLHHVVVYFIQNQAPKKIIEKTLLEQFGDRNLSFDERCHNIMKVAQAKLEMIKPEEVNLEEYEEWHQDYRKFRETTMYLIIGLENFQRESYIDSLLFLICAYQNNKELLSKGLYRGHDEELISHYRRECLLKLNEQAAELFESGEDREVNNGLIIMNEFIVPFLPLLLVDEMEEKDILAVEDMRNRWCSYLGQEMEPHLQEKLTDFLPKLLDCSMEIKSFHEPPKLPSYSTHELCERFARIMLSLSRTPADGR
Procedure, shortened: as §1

[5] = biological target: T3, USP28 (UniProt Q96RU2)
T3 sequence (whole entry): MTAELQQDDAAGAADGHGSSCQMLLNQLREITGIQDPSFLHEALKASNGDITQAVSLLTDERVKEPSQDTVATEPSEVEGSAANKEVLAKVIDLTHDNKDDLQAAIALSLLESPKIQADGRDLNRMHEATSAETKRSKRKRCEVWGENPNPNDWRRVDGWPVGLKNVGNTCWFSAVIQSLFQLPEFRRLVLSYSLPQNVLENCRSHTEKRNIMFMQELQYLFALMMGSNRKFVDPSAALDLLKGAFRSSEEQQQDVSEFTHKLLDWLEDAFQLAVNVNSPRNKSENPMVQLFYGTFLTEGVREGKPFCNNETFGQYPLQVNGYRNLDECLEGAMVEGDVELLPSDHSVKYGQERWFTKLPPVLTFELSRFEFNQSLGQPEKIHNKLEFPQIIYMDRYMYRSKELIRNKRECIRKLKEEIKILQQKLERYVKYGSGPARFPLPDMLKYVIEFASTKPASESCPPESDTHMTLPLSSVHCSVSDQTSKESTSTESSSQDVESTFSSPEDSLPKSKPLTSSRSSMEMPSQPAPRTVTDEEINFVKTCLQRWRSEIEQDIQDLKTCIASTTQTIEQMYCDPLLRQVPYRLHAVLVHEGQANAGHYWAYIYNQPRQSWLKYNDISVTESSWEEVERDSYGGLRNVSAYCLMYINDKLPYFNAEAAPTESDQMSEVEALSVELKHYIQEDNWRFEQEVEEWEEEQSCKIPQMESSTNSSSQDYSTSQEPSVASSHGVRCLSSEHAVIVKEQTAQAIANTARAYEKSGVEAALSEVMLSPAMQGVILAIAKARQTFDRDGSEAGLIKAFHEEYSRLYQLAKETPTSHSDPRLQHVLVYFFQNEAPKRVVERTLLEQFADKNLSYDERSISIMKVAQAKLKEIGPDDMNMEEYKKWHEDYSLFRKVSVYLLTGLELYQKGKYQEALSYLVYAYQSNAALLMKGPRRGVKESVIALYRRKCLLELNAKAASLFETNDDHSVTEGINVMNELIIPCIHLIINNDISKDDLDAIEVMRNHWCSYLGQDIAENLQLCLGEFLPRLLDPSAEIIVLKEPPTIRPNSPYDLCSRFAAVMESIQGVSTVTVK
Procedure, shortened: as §1

Measured: log2 ratio of Biotin-Ahx-Ub-VS probe labelling

O=C(O)C1Cc2ccccc2CN1C(=O)CCl (stereo not given)
inactive: [1] 0.23 | [2] -0.32 | [3] -0.348 | [4] -0.37 | [5] -0.576
